# Screens from PubChem.
# KDM5B inhibitor: Primary screen for KDM5B Histone Demethylases FDH-coupled qHTS. KDM5B demethylase, FDH-coupled NADH fluorescence (FDH is formaldehyde dehydrogenase). Potency, µM (top dose mostly 57.7 µM), hits mostly inhibitors. 220,000 tested, 2.6% active. AID 1347165, 2019; active = well fitted inhibition curve with a large enough effect; note: nearly all actives have a fitted effect of over 70% in size
#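 Coupled FDH/NAD⁺ fluorescence readout. KDM5BΔAP 200 nM final; compound titration, 10 min RT preincubation; substrate mix 12.5 µM H3K4me3, 25 µM 2-OG, 50 µM Fe(II), 100 µM ascorbate, 0.25 mM NAD⁺, 0.25 U/mL FDH; ΔRFU over 30 min.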
# A number is an active result; 0 = inactive. The full list was thinned out, with hits kept by preference.
SMILES,KDM5B inhibitor
CCCN(CC#N)CC(=O)NC(C)(C#N)C(C)C (configuration not stated),0
O=C([C@H]1CCC[C@@H](O)C1)N1CCN(C2Cc3ccccc3C2)CC1,0
Cc1ccc(CN2CCC(CNS(=O)(=O)c3csc(C(N)=O)c3)CC2)cc1,0
O=C(Nc1cccnc1Oc1ccccc1)c1cc(F)cc(F)c1,0
CC(NC(=O)CC1C=CCC1)C1CCCO1 (configuration not stated),0
O=C(O)C1CCN(C(=O)c2ccoc2)CC1,0
Cc1ccc(S(=O)(=O)NCc2ccc(C(=O)N3CCN(c4cc(C)ccc4C)CC3)cc2)cc1,0
O=C(CCNC(=O)N1CCn2c1nc1ccccc12)NC1CC1,0
CCN(CC(=O)NC(C)C)Cc1cccc2cccnc12,0
COCCn1c(C)c(C)c(S(=O)(=O)c2ccc(F)cc2)c1NC(=O)C1CCCO1 (configuration not stated),0
CC(=O)NC(NC(=S)Nc1cccc(C)c1)C(Cl)(Cl)Cl (configuration not stated),0
N#CC1CCN(C(=O)c2nc(-c3cc(Cl)cc(Cl)c3)c3ccccn23)CC1,0
CCn1nc(C(=O)OCC(=O)Nc2ccc(N3CCOCC3)cc2)c2ccccc2c1=O,0
COc1cc(C#N)ccc1OC(C)C(=O)c1ccc2c(c1)CCC2 (configuration not stated),0
CC(NC(=O)CNC(=O)c1ccc(N2CCCC2=O)cc1)c1ccc(Cl)cc1Cl (configuration not stated),0
CCCn1c(Cn2ccnc2C)nc2cc(NC(=O)COc3ccc(OC)cc3)ccc21,0
O=C1Nc2ccc(-c3ccccc3)cc2C(=O)N2CC[C@H](NS(=O)(=O)c3cccs3)[C@@H]12,0
COc1ccc(-c2cc(N3CCCN(C(=O)c4ccccc4)CC3)n[nH]2)cc1,0
CNC(=O)c1cccc(Nc2ncc3c(n2)CN([S+](=O)([O-])c2cccc(OC)c2)CCN3)c1,0
O=C(O)CCCC(=O)N1CCN2C(=O)c3cc(Br)ccc3NC(=O)[C@@H]2C1,0
CC(C)c1noc(-c2cn(C3CCN(C(=O)c4cccc5[nH]ccc45)CC3)nn2)n1,28.2µM
O=C1COc2ccc(-c3cc(F)cc(F)c3)nc2CN1Cc1ccccc1,31.6µM
O=C(NC1(C(F)(F)F)N=C(c2ccccc2)N(CCc2ccccc2)C1=O)C1CC1 (configuration not stated),0
COC[C@@H]1CN(Cc2ccc(C#N)cc2)C[C@H]1C(=O)NC1CC1,0
COc1ccccc1C(=O)N1CCC(N2Cc3cnc(C)n3C2=O)CC1,0
SMILES,KDM5B inhibitor
CN(C)c1ccc(-c2ccnc(N[C@H]3CO[C@H]4[C@@H]3OC[C@@H]4NC(=O)NCc3ccccc3)n2)cc1,28µM
COc1ccc(Nc2cc3c(cn2)CN(Cc2ccncc2)CCN3)cc1OC,0
O=C1CC(c2ccccc2)N(C(=O)CNC(=O)c2[nH]nc3c2COc2ccccc2-3)CCCCCN1 (configuration not stated),0
COCCN1CCCCCC(O)c2cc(C(=O)N(C)Cc3ccc(N4CCCCC4)cc3)ccc21 (configuration not stated),7.94µM
CCCCNC(=O)NC(c1ccccc1)c1ccccn1 (configuration not stated),0
COCc1ccc2c(c1)c(OC(C)(C)C(=O)NCC1CCOCC1)nn2Cc1cccnc1,0
Fc1ccccc1CSc1nnc(-c2c[nH]c3ccccc23)n1C1CC1,0
COc1ccccc1CNC[C@H]1Cn2cc(-c3ccccc3OC)nc2CO1,0
O=C(NCC1Cn2cccc2CN1Cc1ccccc1)c1n[nH]c2ccccc12 (configuration not stated),14µM
O=C1NCCN(C(=O)Cn2ncc3ccccc3c2=O)C1Cc1cnc[nH]1 (configuration not stated),0
COc1ccc(C(=O)N2CCCC(n3cc(-c4nc(-c5ccccc5)no4)nn3)C2)cc1F (configuration not stated),0
CN(C)c1ccc(C(=O)Nc2cnc3ccccc3c2)cc1,0
O=C(c1ccc(O)cc1)C1CCN(C(=O)c2cccc(C(F)(F)F)c2)CC1,0
CN1CCN(CCCNc2nccc(-c3ccccn3)n2)CC1,28µM
Cc1nn2c(NCCc3ncc[nH]3)cc(-c3ccccc3)nc2c1C,32µM
O=C(O)c1ccccc1C(=O)N[C@H]1CO[C@H]2[C@@H]1OC[C@@H]2n1nnnc1Oc1ccc2c(c1)OCO2,0
CNC(=O)c1cccc(-c2cnc3[nH]cc(CC(=O)NCCOC)c3c2)c1,0
Cc1ccc(CCNC(=O)c2cc3c(N4CCCC4)nc(C)cn3n2)cc1,0
Cc1cc2cc(-c3c(C)noc3C)nc(Nc3ccccc3)c2o1,40µM
CCn1cc(Br)c(C(=O)Nc2ccc(C)cc2C)n1,0
COc1cccc(CC(=O)N[C@@H]2CN(c3ncccn3)C[C@H]2CO)c1,25µM
COc1ccc(C(=O)N2CCC3(CC2)CC(c2cccc(C(F)(F)F)c2)=NO3)cc1,0
O=C(CCC1CCCN(S(=O)(=O)c2ccccc2)C1)NCC1CC1 (configuration not stated),20µM
FC(F)(F)C1CN(c2cc(N3CCOCC3)ncn2)CCO1 (configuration not stated),0
